Experimental data from PubChem BioAssay (Tox21).
Records with an inconclusive call do not appear. The source made the active and inactive calls. Unless noted, calls come from the whole dose curve; as a rule, active = well fitted curve in the direction sought with a large enough effect in the repeat runs; inconclusive = weak or mixed curves; inactive = no such curve, though single readings can be large; an effect the other way counts as inactive or inconclusive.

Tests used:
[1] = qHTS assay to identify small molecule antagonists of the glucocorticoid receptor (GR) signaling pathway - cell viability counter screen (AID 720693); note: nearly all actives have a fitted effect of over 55% in size
[2] = qHTS assay for identifying genotoxic compounds that show differential cytotoxicity against isogenic chicken DT40 cell lines with known DNA damage response pathways - wild type cell line (AID 743012); note: nearly all actives have a fitted effect of over 60% in size; note: potency is the fitted concentration of half-maximal effect
How it was run: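 Wild type DT40, 300 cells/well, ~0.5 h settle at 37 C/5% CO2; compounds in DMSO added by pintool; 40 h at 37 C/5% CO2; CellTiter-Glo, 30 min RT; luminescence.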

[3] = qHTS assay for identifying genotoxic compounds that show differential cytotoxicity against isogenic chicken DT40 cell lines with known DNA damage response pathways - Rev3 mutant cell line (AID 743014); note: nearly all actives have a fitted effect of over 55% in size; note: potency is the fitted concentration of half-maximal effect
[4] = qHTS assay for identifying genotoxic compounds that show differential cytotoxicity against isogenic chicken DT40 cell lines with known DNA damage response pathways - Rad54/Ku70 mutant cell line (AID 743015); note: nearly all actives have a fitted effect of over 60% in size; note: potency is the fitted concentration of half-maximal effect
[5] = qHTS assay to identify small molecule antagonists of the androgen receptor (AR) signaling pathway - cell viability counter screen (AID 743033; note: nearly all actives have a fitted effect of over 45% in size)
[6] = biological target: Androgen receptor (Homo sapiens) (UniProt P10275); assay: qHTS assay to identify small molecule antagonists of the androgen receptor (AR) signaling pathway (AID 743035; active = well fitted inhibition curve with a large enough effect in the signal ratio in the repeat runs, not every such curve was filed as active; the % refers to the signal ratio)
How it was run: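 Fluorescence from a beta-lactamase FRET substrate (LiveBLAzer B/G, 2 h, room temperature) measured inhibition of R1881-stimulated signaling in GeneBLAzer AR-UAS-bla HEK293 cells exposed to compound for 16 h at 37C.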

[7] = qHTS assay to identify small molecule antagonists of the androgen receptor (AR) signaling pathway using the MDA cell line - cell viability counter screen (AID 743041; note: nearly all actives have a fitted effect of over 45% in size)
How it was run: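 R1881-driven MDA-kb2 AR-luc cells, 3,000/well, were dosed with library compounds for 16 h; cell health came from CellTiter-Fluor fluorescence in the reporter wells.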

[8] = biological target: Androgen receptor (Homo sapiens) (UniProt P10275); assay: qHTS assay to identify small molecule antagonists of the androgen receptor (AR) signaling pathway using the MDA cell line (AID 743042; note: nearly all actives have a fitted effect of over 55% in size; note: potency is the fitted concentration of half-maximal effect)
How it was run: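 Antagonist mode: compounds plus R1881 agonist added to MDA-kb2 AR-luc cells, incubated 16 h at 37C. Luciferase reporter luminescence quantified, with multiplexed CellTiter-Fluor readout for cell viability.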

[9] = biological target: Androgen receptor (Homo sapiens) (UniProt P10275); assay: qHTS assay to identify small molecule agonists of the androgen receptor (AR) signaling pathway (AID 743036; active = well fitted activation curve with a large enough effect in the signal ratio in the repeat runs, with a control signal flat, not every such curve was filed as active; the % refers to the signal ratio; note: potency is the fitted concentration of half-maximal effect)
How it was run: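 Quantitative HTS of the Tox21 10K library in HEK293 cells bearing a stably integrated UAS-controlled beta-lactamase reporter. Compound exposure lasted 16 h at 37C. Reporter activity was detected by FRET substrate fluorescence after 2 h at room temperature.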

[10] = biological target: Androgen receptor (Homo sapiens) (UniProt P10275); assay: qHTS assay to identify small molecule agonists of the androgen receptor (AR) signaling pathway using the MDA cell line (AID 743040; note: nearly all actives have a fitted effect of over 20% in size)
How it was run: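 After a 5 h incubation at 37C and 0% CO2, MDA-kb2 reporter cells were dosed with compounds in DMSO and kept 16 h under the same conditions. Luciferase activity was then read as luminescence with ONE-Glo.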
% is set by controls: 0 for no effect and ±100 for the full control effect.

Androgen receptor (Homo sapiens), sequence (P10275 whole entry, looked up): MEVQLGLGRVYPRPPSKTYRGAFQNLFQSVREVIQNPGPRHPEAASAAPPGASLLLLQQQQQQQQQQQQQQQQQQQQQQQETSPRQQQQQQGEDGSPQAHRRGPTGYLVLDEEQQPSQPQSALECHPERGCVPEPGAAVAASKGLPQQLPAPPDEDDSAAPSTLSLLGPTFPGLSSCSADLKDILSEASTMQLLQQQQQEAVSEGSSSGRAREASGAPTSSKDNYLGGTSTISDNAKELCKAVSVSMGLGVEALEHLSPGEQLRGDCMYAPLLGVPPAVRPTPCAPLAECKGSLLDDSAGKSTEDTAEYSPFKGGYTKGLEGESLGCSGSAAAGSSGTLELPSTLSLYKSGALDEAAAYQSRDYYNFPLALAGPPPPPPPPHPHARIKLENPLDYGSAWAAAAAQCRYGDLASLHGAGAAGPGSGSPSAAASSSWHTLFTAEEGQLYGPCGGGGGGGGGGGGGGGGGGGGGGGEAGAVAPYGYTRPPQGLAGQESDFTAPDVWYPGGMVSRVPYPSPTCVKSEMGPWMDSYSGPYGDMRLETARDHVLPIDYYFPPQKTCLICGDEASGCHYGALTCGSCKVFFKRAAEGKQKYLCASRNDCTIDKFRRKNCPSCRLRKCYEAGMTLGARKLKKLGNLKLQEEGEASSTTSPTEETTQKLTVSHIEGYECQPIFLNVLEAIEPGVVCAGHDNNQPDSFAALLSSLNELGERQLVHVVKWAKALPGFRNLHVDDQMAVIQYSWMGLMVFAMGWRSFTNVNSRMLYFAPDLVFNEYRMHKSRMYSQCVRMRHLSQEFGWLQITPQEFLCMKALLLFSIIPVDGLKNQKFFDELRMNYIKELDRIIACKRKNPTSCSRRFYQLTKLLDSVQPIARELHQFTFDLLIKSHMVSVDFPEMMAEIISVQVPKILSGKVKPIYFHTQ

OCC1CC=CCC1 (configuration not stated)
inactive: Potency [1] | Potency [2] | Potency [3] | Potency [4] | Potency [5] | Potency [6] | Potency [7] | Potency [8]

C=CC(=C)CCCC(C)(C)OC(C)=O
inactive: Potency [1] | Potency [2] | Potency [3] | Potency [4] | Potency [5] | Potency [6] | Potency [9] | Potency [10] | Potency [7] | Potency [8]

CCc1cccc(N(C)C(N)=Nc2cccc3ccccc23)c1
inactive: Potency [1] | Potency [5] | Potency [6] | Potency [10]
active: Potency [2] 5.96 µM | Potency [3] 11.9 µM | Potency [4] 11.9 µM

CCCC(=O)O[C@]1(C(=O)COC(=O)CC)CC[C@H]2[C@@H]3CCC4=CC(=O)CC[C@]4(C)[C@H]3[C@@H](O)C[C@@]21C
active: Potency [9] 0.0239 µM
inactive: Potency [1] | Potency [2] | Potency [3] | Potency [4] | Potency [5] | Potency [6] | Potency [7] | Potency [8]

C[N+](C)(C)CCOC(N)=O
inactive: Potency [1] | Potency [2] | Potency [3] | Potency [4] | Potency [5] | Potency [9] | Potency [8]

O=C(O)c1cccnc1C(=O)O
inactive: Potency [1] | Potency [2] | Potency [3] | Potency [4] | Potency [5]

CCCCCC=CCC=CCCCCCCCC(=O)OCC
inactive: Potency [1] | Potency [2] | Potency [3] | Potency [4] | Potency [5] | Potency [7]

CC1=C(C=O)C(C)(C)CCC1
inactive: Potency [1] | Potency [2] | Potency [3] | Potency [4] | Potency [5] | Potency [7]

CC(N)CN (configuration not stated)
inactive: Potency [1] | Potency [2] | Potency [3] | Potency [4] | Potency [5] | Potency [7]

CCCCN(CCCC)CCCOC(=O)c1ccc(N)cc1
inactive: Potency [1] | Potency [5] | Potency [7]
active: Potency [2] 4.52 µM | Potency [3] 2.27 µM | Potency [4] 4.52 µM

O=C(NCCCN1CCOCC1)c1ccc(Cl)cc1
inactive: Potency [1] | Potency [2] | Potency [3] | Potency [4] | Potency [5] | Potency [7]

CCn1cc(C(=O)O)c(=O)c2cc(F)c(N3CCNCC3)nc21
inactive: Potency [1] | Potency [2] | Potency [3] | Potency [4] | Potency [5] | Potency [7]

OC/C(Br)=C(\Br)CO
inactive: Potency [1] | Potency [2] | Potency [3] | Potency [4] | Potency [5] | Potency [7]

O=C(N/N=C/c1ccc([N+](=O)[O-])o1)c1ccc(O)cc1
active: Potency [2] 4.52 µM | Potency [3] 4.03 µM | Potency [4] 4.52 µM | Potency [8] 4.52 µM
inactive: Potency [1] | Potency [5] | Potency [10]

C=CCCCCCCCCCCCCCCCC
inactive: viability change, negative = cytotoxic [1] -0.145% [at 7.04 µM] | activity change, negative = cytotoxicity [2] -12.1% [at 8.52 µM] | activity, negative = cytotoxicity [3] 2.07% [at 8.53 µM] | activity change, negative = cytotoxicity [4] -0.283% [at 8.55 µM] | activity change, negative = cytotoxicity [5] 0.86% [at 7.04 µM] | viability change, negative = cytotoxic [7] -4.7% [at 8.47 µM]

Cc1cc(OI)c(C(C)C)cc1-c1cc(C(C)C)c(OI)cc1C
inactive: Potency [1] | Potency [2] | Potency [3] | Potency [4] | Potency [5] | Potency [7]

Brc1cc(-c2ccc(Br)c(Br)c2Br)cc(Br)c1Br
inactive: Potency [1] | Potency [2] | Potency [3] | Potency [4] | Potency [5] | Potency [7]

CCOc1cc(N)c(Cl)cc1C(=O)NCC1CN(Cc2ccc(F)cc2)CCO1 (configuration not stated)
inactive: Potency [1] | Potency [5] | Potency [7]
active: Potency [2] 18.8 µM | Potency [3] 11.9 µM | Potency [4] 21.1 µM

C=C(C)C(=O)OCCOC(=O)CC(C)=O
inactive: Potency [1] | Potency [2] | Potency [3] | Potency [4] | Potency [5] | Potency [7]

[O]=[Bi]
inactive: viability change, negative = cytotoxic [1] -0.0549% [at 7.04 µM] | activity change, negative = cytotoxicity [2] -3.35% [at 8.52 µM] | activity, negative = cytotoxicity [3] 0.555% [at 8.53 µM] | activity change, negative = cytotoxicity [4] 2.55% [at 8.55 µM] | activity change, negative = cytotoxicity [5] -10.1% [at 7.04 µM] | viability change, negative = cytotoxic [7] -2.29% [at 8.47 µM]

CC(COc1ccc(C(C)(C)C)cc1)OS(=O)OCCCl (configuration not stated)
inactive: Potency [1] | Potency [2] | Potency [3] | Potency [4] | Potency [5] | Potency [7]

CC(C)CCCCCOC(=O)CCCCC(=O)OCCCCCC(C)C
active: Potency [2] 61.1 µM | Potency [3] 61.1 µM | Potency [4] 61.1 µM
inactive: Potency [1] | Potency [5] | Potency [7]

CN1CCCN=C1/C=C/c1cccs1
inactive: Potency [1] | Potency [2] | Potency [3] | Potency [4] | Potency [5] | Potency [7]

N#C[C@@H]1C[C@@H]2C[C@@H]2N1C(=O)[C@@H](N)C12CC3CC(CC(O)(C3)C1)C2
inactive: Potency [1] | Potency [2] | Potency [3] | Potency [4] | Potency [5] | Potency [7]

Cc1ccccc1N1C(=O)c2cc(S(N)(=O)=O)c(Cl)cc2NC1C (configuration not stated)
inactive: Potency [1] | Potency [2] | Potency [3] | Potency [4] | Potency [5] | Potency [7]

C=CC(C)(C)CC(=O)OC
inactive: Potency [1] | Potency [2] | Potency [3] | Potency [4] | Potency [5] | Potency [7]
